A selection: hits, their analogues and other compounds. The true share with any hit is near 2.9%.
N-glyco inh – N-linked glycosylation inhibition | D54 ERlucT glycosylation luciferase reporter, 24 h; percent of 100 nM tunicamycin response | reporter increase, % at 12.5 µM | 360,000 tested, 0.23% active | AID 588692;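 active means mean luciferase reporter signal, scaled so untreated is 0 and the glycosylation-blocking control 100, at or above a set limit in every replicate; inconclusive means mean reaches the limit but not every replicate does; inactive means mean below the limit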;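 further: luciferase carries N-glycosylation sites so blocking glycosylation raises the light; 0% = median of neutral control wells and 100% = median of 100 nM tunicamycin wells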
NSD2 inh – NSD2 (human) methyltransferase inhibition. 310,000 tested, 0.54% active. NSD2 peptide methylation, AlphaScreen, 120 min. inhibition, % at 12.5 µM. O96028; in the data active means inhibition above about 50%
PfHsp90 set2 – growth inhibition of yeast expressing Plasmodium Hsp90; AID 504621; 310,000 tested, 0.32% active; inhibition, % at 9.4 µM; S. cerevisiae expressing PfHsp90, BacTiter-Glo ATP, 48 h; yeast lacking PDR1 and PDR3 efflux regulators;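 active means every replicate shows inhibition above about 80%, whatever the replicate mean, limit read from the data; inconclusive means mean inhibition reaches the set limit but some replicate falls short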;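 further: 0% = DMSO neutral controls and 100% = 20 µM radicicol positive controls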
TRPM1 prom inh – inhibitors of MITF-driven TRPM1 promoter in melanoma cells; SK-MEL-5 TRPM1 promoter luciferase, 24 h; inhibition, % at 12.5 µM; 330,000 tested, 0.83% active;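 active means mean inhibition across replicates of 60% or more, whatever share of single replicates reaches that level; inconclusive means some that reach 60%, reason not given; inactive means mean inhibition across replicates below 60%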
MITF TRPM1 HTS – activators of MITF-driven TRPM1 promoter activity in SK-MEL-5 cells; 300,000 tested, 0.75% active; SK-MEL-5 TRPM1-promoter luciferase, 24 h; % of positive control, neutral wells = 0; AID 588334; activation, % at 12.5 µM;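 active means mean activation of at least 80% with every replicate also reaching 80%; inconclusive means mean reaches 80% but some replicate falls short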;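 further: 0% = neutral control wells and 100% = parthenolide positive control wells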
Wnt act – activators of Wnt/beta-catenin signaling. Wnt/beta-catenin reporter cell assay, activator, plate reader. activation, % at 9.35 µM. 300,000 tested, 1.2% active. AID 743398; in the data active means activation above about 30%, passing the limit was not always enough; inconclusive means no clear call, values can overlap the other calls;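 further: 0% = neutral control wells and 100% = positive control wells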
An asterisk follows results filed as active.

Cc1cc(C)c(S(=O)(=O)NCC23C=CC(O2)C2C(=O)N(c4ccccc4)C(=O)C23)c(C)c1 (stereo not given) was read as N-glyco inh -2, NSD2 inh 1, PfHsp90 set2 104*, TRPM1 prom inh 7 and MITF TRPM1 HTS -9.
Screening CCOc1ccc(N2C(=O)c3ccccc3C2=O)cc1 returned N-glyco inh 0, NSD2 inh -3, PfHsp90 set2 10, TRPM1 prom inh -8 and MITF TRPM1 HTS 7.
Screening O=C(Cc1ccccc1[N+](=O)[O-])NCc1ccc(Cl)cc1Cl returned N-glyco inh -5, NSD2 inh -1, PfHsp90 set2 -3, TRPM1 prom inh -96, MITF TRPM1 HTS 94* and Wnt act 17.
O=C(O)c1ccc(NC2=C/C(=N/S(=O)(=O)c3ccccc3)c3ccccc3C2=O)cc1 was read as N-glyco inh 2, PfHsp90 set2 -30, TRPM1 prom inh 63*, MITF TRPM1 HTS -61 and Wnt act -13.
For Cc1ccc(NS(=O)(=O)c2ccccc2F)cc1S(=O)(=O)N1CCCCCC1 the results were N-glyco inh -3, NSD2 inh 0, PfHsp90 set2 -2, TRPM1 prom inh 4, MITF TRPM1 HTS -2 and Wnt act 1.
For Cc1cc(/C=C2\NC(=S)N(C)C2=O)ccc1N1CCCC1 the results were N-glyco inh -1, NSD2 inh -6, PfHsp90 set2 -19, TRPM1 prom inh -42, MITF TRPM1 HTS 50 and Wnt act 53*.
Screening Cc1ccc(S(=O)(=O)c2nc(S(C)(=O)=O)sc2N2CCCCC2C)cc1 (stereo not given) returned N-glyco inh -9, NSD2 inh 1, PfHsp90 set2 -80, TRPM1 prom inh 39, MITF TRPM1 HTS -40 and Wnt act -1.
Screening COCCn1c(C)cc(C2=NNC(=NC3CC3)SC2)c1C returned N-glyco inh -22, NSD2 inh 17, TRPM1 prom inh 102*, MITF TRPM1 HTS -101 and Wnt act -8.
O=C(NCc1ccco1)c1nc2c(nnn2Cc2ccccc2Cl)c(=O)[nH]1 was read as N-glyco inh -7, NSD2 inh 3, PfHsp90 set2 -77, TRPM1 prom inh 72*, MITF TRPM1 HTS -72 and Wnt act -4.
For O=P(Nc1ccccc1)(Nc1ccccc1)c1ccccc1 the results were N-glyco inh -1, NSD2 inh 7, TRPM1 prom inh 0, MITF TRPM1 HTS -1 and Wnt act -2.
CCOC(=O)c1c(C)[nH]c(C)c1C(=O)COC(=O)c1ccccc1O was read as N-glyco inh 5, NSD2 inh 1, PfHsp90 set2 -48, TRPM1 prom inh -4 and MITF TRPM1 HTS 3.
`O=C(Nc1ccc(Cl)cc1)c1ccc(-c2ccccn2)s1` gave N-glyco inh -2, NSD2 inh -3, PfHsp90 set2 -13, TRPM1 prom inh -87 and Wnt act 39*.
`O=C(Nc1nnc(-c2ccccc2)s1)c1ccc(F)cc1` gave N-glyco inh -1, NSD2 inh -5, PfHsp90 set2 24, TRPM1 prom inh -79, MITF TRPM1 HTS 84* and Wnt act 12.
For COc1cc(C(CCN2CCCCC2)c2c(OC)cc(OC)c3c(-c4ccccc4)cc(=O)oc23)cc(OC)c1OC (stereo not given) the results were N-glyco inh -4, TRPM1 prom inh 85*, MITF TRPM1 HTS -84 and Wnt act -6.
Screening Cc1c2ccccc2nc2c(F)c(NCCO)c(F)c(F)c12 returned N-glyco inh 10, NSD2 inh 3, PfHsp90 set2 7, TRPM1 prom inh -25, MITF TRPM1 HTS 32 and Wnt act 0.
`O=C1c2cc(Cl)ccc2-c2c(O)cc(Cl)cc21` gave N-glyco inh -5, NSD2 inh 1, PfHsp90 set2 97*, TRPM1 prom inh 10, MITF TRPM1 HTS -9 and Wnt act -17.
Screening Cn1c(SCC(=O)N2CCCC2=O)nnc1-c1ccccc1F returned N-glyco inh 0, NSD2 inh -3, PfHsp90 set2 -22, TRPM1 prom inh -4, MITF TRPM1 HTS -2 and Wnt act -1.
For CCOC(=O)c1c(C)oc2c1c(CN1CCN(CCO)CC1)c(O)c1ccccc12 the results were N-glyco inh 10, NSD2 inh 3, PfHsp90 set2 -2, TRPM1 prom inh -6, MITF TRPM1 HTS 5 and Wnt act 8.
`CN(C)CCCn1c2c3ccccc3ccc2c2oc(=O)c3ccccc3c21` gave N-glyco inh 1, NSD2 inh -1, PfHsp90 set2 -6, TRPM1 prom inh 80*, MITF TRPM1 HTS -80 and Wnt act -4.
`CCCCn1c(NC(=O)c2ccco2)c(S(=O)(=O)c2ccc(C)cc2)c2nc3ccccc3nc21` gave N-glyco inh -1, PfHsp90 set2 -17, TRPM1 prom inh -9, MITF TRPM1 HTS 7 and Wnt act 7.
C/C(CC(=O)Nc1ccccn1)=N\NC(=O)C(=O)Nc1cccc(C)c1 was read as N-glyco inh 1, NSD2 inh 2, PfHsp90 set2 21, TRPM1 prom inh -6 and MITF TRPM1 HTS 6.
For Cc1ccc(S(=O)(=O)N2CCCC2)cc1C(=O)N1CCC(C)CC1 the results were N-glyco inh 1, NSD2 inh -3, PfHsp90 set2 15, TRPM1 prom inh 9, MITF TRPM1 HTS -8 and Wnt act -1.
`CCN1/C(=C/c2ccc3ccccc3[n+]2CC)C=Cc2ccccc21` gave N-glyco inh 85*, PfHsp90 set2 26, TRPM1 prom inh 102* and MITF TRPM1 HTS -101.
`CS(=O)(=O)Nc1cccc(-c2cnc3ccccc3n2)c1` gave N-glyco inh -2, NSD2 inh -1, PfHsp90 set2 15, TRPM1 prom inh -89, MITF TRPM1 HTS 98* and Wnt act 15.
Screening Cc1noc(/C=C/Nc2ccc(F)cc2F)c1[N+](=O)[O-] returned N-glyco inh -7, NSD2 inh -15, PfHsp90 set2 -3, TRPM1 prom inh -42, MITF TRPM1 HTS 47 and Wnt act 40*.
`CC1(C)Cc2c(sc(NC(=O)c3ccc(C(=O)c4ccccc4)cc3)c2C(N)=O)C(C)(C)N1` gave N-glyco inh -5, NSD2 inh -1, PfHsp90 set2 -12, TRPM1 prom inh 39, MITF TRPM1 HTS -41 and Wnt act 23.
For O=C(CN1CCN(CC(=O)Nc2ccccc2Cl)CC1)NCC1(N2CCCCC2)CCCCC1 the results were N-glyco inh -7, NSD2 inh 2, PfHsp90 set2 -12, TRPM1 prom inh -16, MITF TRPM1 HTS 16 and Wnt act -2.
Screening COc1ccc(S(=O)(=O)N2CCCCC2)cc1NC(=O)c1[nH]c(C)c(C(C)=O)c1C returned N-glyco inh 55*, TRPM1 prom inh 29, MITF TRPM1 HTS -29 and Wnt act 9.
`CC(C)CCN1CCN(C2CCN(c3ccccc3)CC2)CC1CCO` (stereo not given) gave N-glyco inh -1, NSD2 inh -2, PfHsp90 set2 0, TRPM1 prom inh -9, MITF TRPM1 HTS 7 and Wnt act -4.
